Six1-Eya2 inh = blocks human Six1 binding to Eya2. AlphaScreen GST-Six1/His-Eya2 binding, biochemical; hits give low values. activity change, % (concentration not given with the values). hit rate 0.56% among 360,000. AID 651725; in the data active means activity change below about -65%; inconclusive means mostly about -30% to -63%
Target sequence (O00167 whole entry, looked up): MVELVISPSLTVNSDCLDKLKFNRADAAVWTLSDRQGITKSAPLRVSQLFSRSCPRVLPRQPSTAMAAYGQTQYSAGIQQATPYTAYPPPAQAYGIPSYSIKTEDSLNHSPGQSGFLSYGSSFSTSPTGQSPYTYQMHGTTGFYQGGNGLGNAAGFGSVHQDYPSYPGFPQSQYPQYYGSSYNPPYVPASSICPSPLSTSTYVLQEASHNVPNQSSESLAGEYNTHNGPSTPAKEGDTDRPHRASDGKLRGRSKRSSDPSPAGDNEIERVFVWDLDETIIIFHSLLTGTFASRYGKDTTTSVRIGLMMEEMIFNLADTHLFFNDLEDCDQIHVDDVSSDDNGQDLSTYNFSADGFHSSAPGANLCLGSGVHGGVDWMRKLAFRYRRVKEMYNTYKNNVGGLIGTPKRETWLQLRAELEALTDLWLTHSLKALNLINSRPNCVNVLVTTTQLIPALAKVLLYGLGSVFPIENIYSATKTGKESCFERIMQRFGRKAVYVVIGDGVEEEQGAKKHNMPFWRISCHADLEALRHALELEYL
Target sequence (Q15475 whole entry, looked up): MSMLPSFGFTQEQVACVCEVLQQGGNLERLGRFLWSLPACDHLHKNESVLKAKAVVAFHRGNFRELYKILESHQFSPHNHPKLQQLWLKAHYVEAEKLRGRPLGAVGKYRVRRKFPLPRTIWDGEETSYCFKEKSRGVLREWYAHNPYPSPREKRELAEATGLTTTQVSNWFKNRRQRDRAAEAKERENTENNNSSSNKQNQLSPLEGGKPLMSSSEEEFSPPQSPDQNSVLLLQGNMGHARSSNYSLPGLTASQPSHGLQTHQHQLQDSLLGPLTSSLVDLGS
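Six1/Eya2 binding was read as AlphaScreen signal after compounds were pinned into GST-Six1 plus His-tagged Eya2 (5X stock 250/500 nM) in pH 8.0 Tris/NaCl/TCEP buffer, beads added, then incubated 1 h, 37 C, dark.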
TDP1 block = blocks human tyrosyl-DNA phosphodiesterase 1. hit rate 0.28% among 350,000. Potency, µM (highest dose often 130 µM), usual class: inhibitors. AID 485290. Q9NUW8. recombinant TDP1, AlphaScreen DNA substrate cleavage; further: nearly all actives have a fitted effect of over 40% in size
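Steps: enzyme plus compound, 15 min RT; add biotin/phosphotyrosine-FITC oligonucleotide (15 nM final), react 5 min; add donor/acceptor beads (10 ug/ml final), 10 min; read AlphaScreen. Tdp1 at 1 nM final.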
CtBP-E1A blk = CtBP/E1A binding inhibition; AlphaScreen GST-E1A/His-CtBP binding, 1536-well; hits give low values; activity change, % (test concentration not listed); hit rate 0.49% among 340,000; in the data active means activity change below about -65%; inconclusive means mostly about -30% to -63%
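GST-E1A and His-tagged CtBP (125 nM each as 5X stock) were preincubated with pin-transferred compound for 2 h at 37 °C in the dark, then glutathione donor and nickel acceptor beads were added for 1 h before AlphaScreen reading.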
DT40 TDP1 CPT = DT40-hTDP1 cell growth loss with CPT. chicken DT40 Tdp1-/-;hTDP1 cells + 20 nM CPT, ATP luminescence, 48 h. Potency, µM (top dose mostly 46.2 µM), hits mostly inhibitors. hit rate 12% among 420,000. AID 686979; further: nearly all actives have a fitted effect of over 55% in size
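Chicken DT40 Tdp1-/- cells stably complemented with human TDP1 were seeded at 400 cells/well in medium containing 20 nM camptothecin, exposed to pin-transferred compounds, and grown at 37 °C for at least 48 hr. Viability was read as ATP luminescence.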
IL-1B inflam inh = inhibitors of inflammasome signaling (IL-1 beta secretion) | THP-1 LPS/ATP IL-1B secretion, AlphaLISA, 16 h; hits give low values | activity change, % at 57.5 µM | AID 743279 | hit rate 4.7% among 360,000; in the data active means activity change below about -50%; inconclusive means mostly about -30% to -49%
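Secreted IL-1B measured by AlphaLISA bead assay after 16 h compound exposure of THP-1 cells; compounds (final up to 57.5 uM) added 1 h before LPS (250 ng/mL) and ATP (1.25 mM) stimulation; lower signal means less secretion.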
TDP1 cell noCPT = qHTS for Inhibitors of human tyrosyl-DNA phosphodiesterase 1 (TDP1): qHTS in cells in absence of CPT; DT40 Tdp1-/- hTDP1 cells, no CPT, ATP luminescence, 48 h; hit rate 15% among 420,000; Potency, µM (series often up to 46.2 µM), most hits filed as inhibitors; AID 686978, 2013; further: nearly all actives have a fitted effect of over 55% in size
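Chicken DT40 Tdp1-/- cells stably complemented with human TDP1 were seeded at 400 cells/well with DMSO in place of 20 nM camptothecin. After compound pinning, cells grew at least 48 hr at 37 °C; viability read by CellTiter-Glo luminescence.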
A number is an active result; i = inactive; ? = inconclusive; nt = not tested or not shown; ! = not confirmed by another sample; [ ] = dose if it differs, or a comment. Shown are actives, neighbours in structure and some others; about 18% of the full set was active somewhere. Unless noted, the call rests on the fitted dose curve; in most records, active means well fitted curve in the direction sought with a large enough effect; inconclusive means small, poorly fitted or top-dose-only effect, or another doubt; inactive means no such curve, though single readings can be large; an effect the other way counts as inactive or inconclusive.

SMILES	Six1-Eya2 inh	TDP1 block	CtBP-E1A blk	DT40 TDP1 CPT	IL-1B inflam inh	TDP1 cell noCPT
CCCCC(=O)N1C/C=C\C(c2ccc(OC)cc2)N(Cc2ccc(F)cc2)C(=O)C1 (stereo not given)	i	i	i	?	i	?
Cc1cc2ccccc2c(=O)n1CC(=O)NCC(=O)N1CCN(c2ccccc2)CC1	i	i	i	i	i	i
CCc1ccc(/C=C2\SC(=S)N(CCCC(=O)Nc3ccc(C(=O)O)cc3)C2=O)cc1	i	nt	i	i	i	i
O=C(c1ccccc1N(Cc1ccccc1)S(=O)(=O)c1ccccc1)N1CCOCC1	i	i[0.0935 µM]	i	i	i	?
O=C(O/N=C\c1ccc(N2CCCCC2)c([N+](=O)[O-])c1)c1ccc(Cl)cc1Cl	?	i	?	?	i	i
COC(=O)c1ccc(NC(=O)CCN2C(=O)CSC2=O)cc1	i	i	i	i	i	i
COc1ccnc(CSC(N)=Nc2ccccc2C(F)(F)F)c1	i	i	i	26µM	i	15µM
OC(COC(c1ccccc1)c1ccccc1)CN1CCN(c2cccc(Cl)c2)CC1 (stereo not given)	i	i	i	21µM	?	?
COc1cc(NC(=O)c2cc(-c3ccccc3)nc3c2cnn3C(C)C)cc(OC)c1OC	i	i	i	13µM	i	5.8µM
COc1ccc(NC(=O)C2(C)Cc3c(-c4ccccc4)ccnc3O2)cc1OC (stereo not given)	i	nt	i	?	i	?
O=C(CCCc1ccccc1)NCc1ccc2c(c1)OCO2	i	i	i	i	i	i
CCCN(C(=O)c1cc2c(=O)oc3ccccc3c2s1)c1ccccc1C	nt	i	nt	18µM	nt	?
COCCN1C[C@@H](CO)O[C@@H](n2cnc3c(NCc4cc(OC)c(OC)c(OC)c4)ncnc32)C1	i	nt	i	i	i	i
CCCCC(=O)Nc1ccc2nc(SCC(=O)N3CCCC3)sc2c1	nt	i	nt	?	nt	20.6µM
COC(=O)c1ccc(CC2(C)C(=O)Nc3ccc(-c4cccc(C(F)(F)F)c4)cc32)o1 (stereo not given)	i	nt	i	?	i	16µM
CCCSc1ncc(Cl)c(C(=O)Nc2ccc(S(=O)(=O)N3CC(C)OC(C)C3)cc2)n1 (stereo not given)	i	i	i	?	i	16.4µM
Cc1ccc2cc(CCl)c(Cl)nc2c1	i	i	i	16µM	i	21µM
CCOC(=O)c1cnc2ccc(C(=O)OC)cc2c1Nc1ccc(N2CCOCC2)cc1	nt	nt	nt	10.3µM	nt	11.6µM
Cc1ccc(-c2nc3ccc(Cl)cn3c2Cc2ccccc2C(F)(F)F)cc1	i	nt	i	i	i	?
CCc1nc(SCC(=O)NCc2ccccc2)c2c(=O)n(C)c(=O)n(C)c2n1	i	i	i	?	i	?
OC(CNCCC(c1ccccc1)c1ccccc1)COc1ccccc1 (stereo not given)	i	i	i	13µM	-104.8	13µM
COc1ccc(OC)c(NC(=O)C2CC(=O)N(CCc3ccc(F)cc3)C2)c1 (stereo not given)	i	nt	i	i	i	i
O=C1OC(N2C(=O)CC[C@H]2C(=O)Nc2ccc3c(c2)OCO3)c2ccccc21 (stereo not given in full)	i	nt	i	i	i	i
CCOC(=O)c1ccc2cccc(C)n2c1=O	i	i	i	i	?	?
CNS(=O)(=O)c1cn(CC(=O)Nc2ccc(OC)c(Cl)c2)cc1S(=O)(=O)NC	nt	i	nt	i	nt	i
SMILES	Six1-Eya2 inh	TDP1 block	CtBP-E1A blk	DT40 TDP1 CPT	IL-1B inflam inh	TDP1 cell noCPT
CCCCCC(=O)N1C[C@@H](O)[C@H](n2cc(C3CC3)nn2)C[C@@H]1c1ccccc1	i	nt	i	?	i	16.4µM
NS(=O)(=O)c1ccc(NC(=O)CSc2nc3ccccc3[nH]2)cc1	i	i	i	i	i	i
COc1ccc(-c2noc(CCCC(=O)NC3CCCC3)n2)cc1	i	nt	i	16.4µM	i	16.4µM
O=C(Nc1ccncc1)c1cc(-c2cccc(Br)c2)nc2ccccc12	i	nt	i	?	-77.7	?
CCCn1c(N)c(Sc2ccc([N+](=O)[O-])cc2)c(=O)n(CCC)c1=O	i	i	i	i	i	?
CCCCOC(=S)NC(=O)c1sc2ccccc2c1Cl	i	i	i	i	i	i
CCn1cc(C(=O)Nc2ccc(C)c([N+](=O)[O-])c2)cn1	i	i	i	i	i	i
CCc1ccc(NC2=NCC(c3ccccc3)S2)cc1 (stereo not given)	i	i	i	i	i	?
C/C(CS(=O)(=O)c1ccccc1)=N\O	i	i	i	i	i	i
COc1ccnc(CSC(N)=Nc2cccc(C(F)(F)F)c2)c1	-67	i	i	12µM	-104	16µM
COC(=O)C1=CN(c2ccc(N3CCOCC3)cc2)C(N)=C(C#N)C1c1ccccc1 (stereo not given)	i	nt	?	?	i	18µM
Cn1c(Cc2ccccc2)[n+](C)c2ccccc21	i	i	i	?	i	14.6µM
COc1ccc(C(=O)NNC(=O)c2cc3ccccc3cc2O)cc1	i	nt	nt	?	i	13µM
COc1ccc(CCNCC(O)COc2ccc(Cl)cc2)cc1OC (stereo not given)	i	i	i	?	?	i
CCOc1ccc(N=c2cc(-c3ccc(OC)cc3)oc3ccccc23)cc1	?	i	i	26µM	i	26µM
CCCc1[nH]n(-c2ccc([N+](=O)[O-])cc2)c(=O)c1C=NCCN1CCNCC1	nt	i	nt	nt	nt	nt
Cc1ccc(-c2nn3c(C)nnc3c3ccccc23)cc1S(=O)(=O)NC(C)c1ccccc1 (stereo not given)	?	i	i	?	i	18µM
Cc1cccc(OCCC(=O)Nc2ccc(F)c(F)c2)c1	i	i	i	i	?	i
O=C(Nc1ccc([N+](=O)[O-])cc1)c1cc2ccccc2nc1Cl	i	i	i	?	i	?
Cc1cc(C)c(NC(=O)CSc2nc(=O)[nH]c3c2CCCC3)c(C)c1	nt	i	nt	?	nt	23.1µM
Cc1ccc(-n2[nH]c(C)c(/C=N/Nc3ccc([N+](=O)[O-])cc3[N+](=O)[O-])c2=O)cc1	?	i	i	20.6µM	i	14.6µM
c1ccc2c(c1)oc1c(NCCCn3ccnc3)ncnc12	i	i	i	?	i	i
COc1ccccc1-c1cc(C(=O)Nc2cc(C)nn2-c2ccccc2)no1	i	nt	i	18.4µM	i	25.9µM
CCN(Cc1cc2ccccc2[nH]c1=O)S(=O)(=O)c1ccc(OC)cc1	i	i	i	i	i	i
CC(C)(C)c1ccc(C(=O)C[n+]2ccc(Cl)c3ccc(Cl)cc32)cc1	nt	nt	nt	0.89µM	nt	0.35µM
COc1ccc(CCNC(=O)c2nnn(-c3cc(C)cc(C)c3)c2N)cc1OC	i	i	i	14.6µM	i	?
Nc1nc(N)c2cc(Sc3ccc4ccccc4c3)ccc2n1	i	i	i	18µM	?	8.2µM
C=CCn1c(SCC(=O)c2[nH]c(C)c(C(C)=O)c2C)nnc1-c1ccncc1	i	i	i	?	i	26µM
O=c1c2ccc([N+](=O)[O-])cc2ncn1CCOc1cccc(Br)c1	i	i	i	?	i	10µM

Compound activity (PubChem BioAssay)
